Data as given in PubChem BioAssay AID1347170 (National Center for Advancing Translational Sciences (NCATS), 2019).
Results filed as inconclusive are left out. Entries that show only a call come without a potency. The source made the active and inactive calls. Calls come from the whole dose curve; as a rule, active = well fitted cell-killing curve with a large enough effect; inconclusive = small, poorly fitted or top-dose-only effect, or another doubt; inactive = flat fitted curve, though single readings scatter.

Experiment: Vero cells viability counterscreen for qRT-PCR qHTS assay of selected Zika virus inhibitors
Conditions: CellTiter-Glo ATP luminescence, 24 h; series mostly up to 41.8 µM
Source text: Assay Submitters (PI): Avindra Nath, Ph.D., National Institute of Neurological Disorders and Stroke (NINDS), Bethesda, MD Radhakrishnan Padmanabhan, Ph.D., Georgetown University (GU), Washington D.C. Zika Virus causes congenital defects, including microcephaly and is associated with Guillain-Barre syndrome, eningoencephalitis and myelitis in infected adult. […] Using a target-based approach, we hope to establish a screening paradigm to uncover novel, cell-active NS2B-NS3 protease (Zika Virus) specific inhibitors from NCATS' collection of small molecules using qHTS. […] Four assay panel was created to identify potential Zika Virus inhibitors. Namely, (1) GU unlinked NS2B-NS3 AMC tagged protease qHTS, (2) GU unlinked NS2B-NS3 Rhodamine tagged protease qHTS, (3) NINDS linked NS2B-NS3 AMC tagged protease qHTS, (4) NINDS linked NS2B-NS3 Rhodamine tagged protease qHTS. Inhibitors of the Zika virus primary screens are confirmed using qRT-PCR secondary assays, mCherry orthogonal assay, and Vero cells viability counterscreen. Cytotoxic compounds identified in the Vero cell viability counterscreen were excluded from the list of potential Zika virus inhibitors. Early Translation Branch (ETB) National Center for Advancing Translational Sciences (NCATS), Rockville, MD National Institute of Health (NIH), Bethesda, Maryland
Vero Cell Viability Assay: Vero cell cytotoxicity was determined using a luminescent readout with CellTiter Glo reagent (Promega, Madison, WI), which is based on measuring the ATP content within cells. Briefly, 4 uL of Vero cells at 2.5 x 10^5 cells/mL in DMEM containing 4% FBS were dispensed into 1536-well solid bottom tissue treated white plate using a Multidrop Combi dispenser (Thermo Scientific). Plates were incubated at 37 degrees C, 95% humidity, and 5% CO2 overnight to allow for cell attachment. Compounds were dissolved in DMSO at different concentrations and transferred via pintool (Wako Automation), for a final concentration of 57 uM - 0.029 uM. Plates were again incubated for 24 hours, followed by a 2 uL addition of CellTiter Glo. Finally, plates were incubated for 30 minutes at 37 degrees C and 5% CO2 before being read on a ViewLux (Perkin Elmer) for luminescence.
With `O=C(Nc1ccc([N+](=O)[O-])cc1Cl)c1cc(Cl)ccc1O` the Potency was “inactive”. With `O=C(O)Cn1nnc(-c2cc(N3CCC(Oc4cc(F)ccc4Br)CC3)no2)n1` the Potency was “inactive”. With `COc1cc(C(=O)NS(=O)(=O)c2ccccc2C)ccc1Cc1cn(C)c2ccc(NC(=O)OC3CCCC3)cc12` the Potency was “inactive”. In the case of `Cc1nc(C2CCCCC2)c(-c2ccc(S(N)(=O)=O)c(F)c2)o1`, the Potency is reported as “inactive”. With `CC1(C)CC[C@]2(C(=O)O)CC[C@]3(C)C(=CCC4[C@@]5(C)C[C@@H](O)[C@H](O)C(C)(C)C5CC[C@]43C)C2C1` (stereo partly drawn) the Potency was “inactive”. In the case of `CCCCCCCOc1cc2c(cc1/C(C)=C/c1ccc(C(=O)O)cc1)C(C)(C)CCS2(=O)=O`, the Potency is reported as “inactive”. In the case of `N#CC(c1ccc(Cl)cc1)c1c(Cl)cc(-n2ncc(=O)[nH]c2=O)cc1Cl` (stereo not drawn), the Potency is reported as “inactive”. For `CC(C)c1ccc2c(c1)c(SC(C)(C)C)c(CC(C)(C)C(=O)O)n2Cc1ccc(Cl)cc1`, the Potency was 15.8 µM (active). In the case of `N#CC1(c2cccc(C(=O)Nc3cc(Oc4ccc5nc(NC(=O)C6CC6)sc5n4)ccc3F)c2Cl)CC1`, the Potency is reported as “inactive”. In the case of `CC1(C)CCC(C)(C)c2cc3c(cc21)Sc1ccccc1N=C3c1ccc(C(=O)O)cc1`, the Potency is reported as “inactive”. For `COc1cc2c(c(O)c1OC/C=C(\C)CC/C=C(/C)CCC=C(C)C)CN(C(CCC(=O)O)C(=O)O)C2=O` (stereo not drawn), the Potency was “inactive”. With `O=C(c1cc(O)c(O)c([N+](=O)[O-])c1)c1ccccc1F` the Potency was “inactive”. With `O=C(O)c1ccc(-n2nc(-c3ccccc3O)nc2-c2ccccc2O)cc1` the Potency was “inactive”. For `CC(C)=CCc1c2c(c3occ(-c4ccc(O)c(O)c4)c(=O)c3c1O)C=CC(C)(C)O2`, the Potency was 8.91 µM (active). In the case of `CN(C)[C@@H]1C(=O)C(C(N)=O)=C(O)[C@@]2(O)C(=O)C3=C(O)c4c(O)ccc(Cl)c4[C@@H](O)[C@H]3C[C@@H]12`, the Potency is reported as “inactive”. For `Cc1cc(C)cc(C(=O)N(C)[C@H](Cc2ccc(-c3ccccc3)cc2)C(=O)N[C@@H](Cc2c[nH]c3ccccc23)C(=O)O)c1`, the Potency was “inactive”. For `CN(Cc1ccc(C(=O)O)cc1)c1ccc(OCc2c(-c3c(Cl)cccc3Cl)noc2C2CC2)nc1C(F)(F)F`, the Potency was “inactive”. In the case of `O=S(=O)(O)c1ccc2cc(N=Nc3cc(S(=O)(=O)O)c4cccnc4c3O)ccc2c1`, the Potency is reported as “inactive”. In the case of `O=C(O)c1c(Sc2ccccc2)c2cc(Cl)ccc2n1Cc1ccc(Cl)cc1`, the Potency is reported as “inactive”. For `O=C(Nc1ccc(Oc2ccc(Cl)cc2)c(Cl)c1)c1cc(I)cc(I)c1O`, the Potency was “inactive”. For `C/C(=C\c1ccc(C(=O)O)cc1)c1ccc2c(c1)C(C)(C)CCC2(C)C`, the Potency was “inactive”. With `O=C(O)c1ccc(CCCc2ccc(OCCc3ccc(F)cc3)cc2)o1` the Potency was “inactive”. With `CCc1oc2ccccc2c1C(=O)c1cc(Br)c(O)c(Br)c1` the Potency was “inactive”. For `COc1ccccc1-c1cccc(-c2c(O)c3cc(C#N)c(Cl)cc3[nH]c2=O)c1`, the Potency was “inactive”. With `CC[C@H](C)[C@H]1O[C@]2(CC[C@@H]1C)C[C@@H]1C[C@@H](C/C=C(\C)[C@@H](O[C@H]3C[C@H](OC)[C@@H](O[C@H]4C[C@H](OC)[C@@H](O)[C@H](C)O4)[C@H](C)O3)[C@@H](C)/C=C/C=C3\CO[C@@H]4[C@H](O)C(C)=C[C@@H](C(=O)O1)[C@]34O)O2` the Potency was 11.2 µM (active). For `CC(C)c1cccc2c(-c3ccccc3)cc(-c3ccc(-c4ccc(C(=O)O)cc4)[nH]3)nc12`, the Potency was 25.1 µM (active). With `Cc1ccn(-c2ccc(-c3ncco3)cc2)c(=O)c1-c1ccc2nc(N)ncc2c1` the Potency was “inactive”. For `COc1cccc(-n2nc(C(=O)O)cc2-c2ccc(C3CCCCC3)c(Cl)c2)c1`, the Potency was “inactive”. For `O=C(N/N=C/c1ccc(O)c(O)c1)c1cc2ccccc2cc1O`, the Potency was “inactive”. With `O=C(O)CC1CCC(c2ccc(-c3ccc(Nc4ccc(C(F)(F)F)nc4)cn3)cc2)CC1` (stereo not drawn) the Potency was “inactive”. For `Cc1ccc2c(=O)c3ccccc3n(CCCN)c2c1C`, the Potency was “inactive”. In the case of `Cc1cccc(C)c1NS(=O)(=O)c1ccc(NS(=O)(=O)c2ccc3c(c2)OCCO3)cc1`, the Potency is reported as “inactive”. In the case of `CC(C)(O)c1ccccc1CC[C@@H](SCC1(CC(=O)O)CC1)c1cccc(/C=C/c2ccc3ccc(Cl)cc3n2)c1`, the Potency is reported as “inactive”.
